Results reported in PubChem BioAssay (EPA / NIEHS).
Some compounds were tested as several samples or in several runs, with calls that do not always agree. Calls of active or inactive are those of the source. Rule for the calls: active = hit-call score of the fitted dose curve at least 0.9, where 1 is the maximum; inactive = score below 0.9.

Key:
[1] = CEETOX_H295R_ESTRONE: CeeTox H295R High-throughput Steroidogenesis Assay for Estrone (AID 2283441); conditions: actives raise or lower the signal;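 note: estrone secreted into medium measured by LC-MS/MS after dansyl derivatization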;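 for AC50: human adrenal H295R cells prestimulated with forskolin for two days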
Summary of the method: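 H295R cells; 48 h forskolin (10 uM) prestimulation; 48 h compound exposure, 0.1% DMSO final. Medium estrone: MTBE extraction, dansyl derivatization, HPLC-MS/MS. Bidirectional fit vs DMSO.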

[2] = CEETOX_H295R_PROG: CeeTox H295R High-throughput Steroidogenesis Assay for Progesterone (PROG) (AID 2283442); conditions: actives raise or lower the signal;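 for AC50: human H295R adrenal cells primed with 10 µM forskolin before dosing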
Summary of the method: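 Measured analyte is progesterone secreted by H295R cells at 48 h of chemical treatment, following 10 uM forskolin priming. Quantitation used HPLC-MS/MS against a 7-point standard curve; cytotoxicity was checked by MTT absorbance.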

[3] = read-out: Tumor necrosis factor receptor superfamily member 6 (Homo sapiens) (UniProt P25445); experiment: LTEA_HepaRG_FAS: Life Technologies and Expression Analysis (LTEA) Assay for Fas cell surface death receptor (FAS) using HepaRG (AID 2283447); conditions: mRNA level, 48 h; actives raise or lower the signal
Summary of the method: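 Differentiated human HepaRG cells, pre-cultured 48 h, were exposed in duplicate for 48 h to 8-point half-log concentrations (top 100 uM, 0.5% DMSO) in serum-free induction medium; FAS mRNA measured by qRT-PCR, normalized to ACTB/GAPDH/POLR2A, bidirectional fit versus DMSO.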

[4] = read-out: Cyclin D2 (CCND2), CCND2 (gene 894); experiment: LTEA_HepaRG_CCND2: Life Technologies and Expression Analysis (LTEA) Assay for Cyclin D2 (CCND2) using HepaRG (AID 2283449); conditions: mRNA level, 48 h; actives raise or lower the signal;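 note: CCND2 transcript measured by TaqMan qRT-PCR and normalised to three housekeeping genes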
Summary of the method: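 Differentiated human HepaRG cells were exposed for 48 h in serum-free induction medium to eight half-log concentrations topping at 100 uM (0.5% DMSO vehicle). CCND2 mRNA was quantified by TaqMan qRT-PCR, normalised to ACTB, GAPDH and POLR2A, and fitted bidirectionally against DMSO.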

[5] = read-out: Cyclin Dependent Kinase Inhibitor 1A (CDKN1A), CDKN1A (gene 1026); experiment: LTEA_HepaRG_CDKN1A: Life Technologies and Expression Analysis (LTEA) Assay for Cyclin Dependent Kinase Inhibitor 1A (CDKN1A) using HepaRG (AID 2283450); conditions: mRNA level, 48 h; actives raise or lower the signal
Summary of the method: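 Gain or loss of CDKN1A transcript is scored by bidirectional fitting against 0.5% DMSO vehicle. Human HepaRG cultures receive chemicals for 48 h across an 8-point series peaking at 100 uM; expression comes from qRT-PCR.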

[6] = read-out: Cyclin D1 (CCND1), CCND1 (gene 595); experiment: LTEA_HepaRG_CCND1: Life Technologies and Expression Analysis (LTEA) Assay for Cyclin D1 (CCND1) using HepaRG (AID 2283451); conditions: mRNA level, 48 h; actives raise or lower the signal;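 for AC50: TaqMan qRT-PCR transcript level normalised to ACTB GAPDH and POLR2A housekeeping genes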
Summary of the method: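 Expression change is measured by qRT-PCR in HepaRG cells after 48 h treatment across eight concentrations topping at 100 uM, with duplicate wells and DMSO (0.5%) serving as baseline for bidirectional fitting.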

[7] = read-out: catalase (CAT), CAT (gene 847); experiment: LTEA_HepaRG_CAT: Life Technologies and Expression Analysis (LTEA) Assay for catalase (CAT) using HepaRG (AID 2283452); conditions: mRNA level, 48 h; actives raise or lower the signal
Summary of the method: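 Differentiated HepaRG cells in serum-free induction medium were dosed 48 h in duplicate, eight half-log concentrations from 100 uM in 0.5% DMSO. Transcript measured by TaqMan qRT-PCR, normalised to ACTB/GAPDH/POLR2A, fitted bidirectionally against DMSO.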

[8] = read-out: flavin-containing dimethylaniline monooxygenases 3 (FMO3), FMO3 (gene 2328); experiment: LTEA_HepaRG_FMO3: Life Technologies and Expression Analysis (LTEA) Assay for flavin-containing dimethylaniline monooxygenases 3 (FMO3) using HepaRG (AID 2283453); conditions: mRNA level, 48 h; actives raise or lower the signal;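 for AC50: FMO3 transcript by TaqMan qRT-PCR normalized to ACTB GAPDH and POLR2A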
Summary of the method: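 HepaRG, 48 h exposure, 8-pt half-log series from 100 uM, 0.5% DMSO vehicle, duplicates; FMO3 transcript by Fluidigm TaqMan qRT-PCR, housekeeping-normalized; gain/loss fit vs DMSO.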

[9] = read-out: Cytochrome P450 (CYP1A1), CYP1A1 (gene 1543); experiment: LTEA_HepaRG_CYP1A1: Life Technologies and Expression Analysis (LTEA) Assay for Cytochrome P450 (CYP1A1) using HepaRG (AID 2283454); conditions: mRNA level, 48 h; actives raise or lower the signal
Summary of the method: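 Using HepaRG cultures with 0.5% DMSO as vehicle, eight-concentration exposures (max 100 uM) lasted 48 h. Transcript levels were measured by TaqMan qRT-PCR and normalized to ACTB, GAPDH and POLR2A.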

[10] = read-out: CFLAR gene, CFLAR (gene 8837); experiment: LTEA_HepaRG_CFLAR: Life Technologies and Expression Analysis (LTEA) Assay for CFLAR gene using HepaRG (AID 2283455); conditions: mRNA level, 48 h; actives raise or lower the signal
Summary of the method: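 HepaRG cells were plated for 48 h, switched to serum-free induction medium, then exposed in duplicate for 48 h to 8 concentrations (top 100 uM, half-log steps, 0.5% DMSO). CFLAR mRNA was measured by qRT-PCR, normalized to ACTB, GAPDH and POLR2A.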

[11] = read-out: Forkhead box O1 (FOXO1), FOXO1 (gene 2308); experiment: LTEA_HepaRG_FOXO1: Life Technologies and Expression Analysis (LTEA) Assay for Forkhead box O1 (FOXO1) using HepaRG (AID 2283456); conditions: mRNA level, 48 h; actives raise or lower the signal
Summary of the method: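 Differentiated human HepaRG cells in serum-free induction medium were exposed in duplicate for 48 h to eight half-log concentrations (top 100 uM, 0.5% DMSO). FOXO1 mRNA was measured by TaqMan qRT-PCR, normalised to ACTB, GAPDH and POLR2A, and fitted bidirectionally against DMSO.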

[12] = CEETOX_H295R_TESTO: CeeTox H295R High-throughput Steroidogenesis Assay for Testosterone (TESTO) (AID 2283457); conditions: actives raise or lower the signal;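 for AC50: cells exposed to chemicals for 48 h before medium collection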
Summary of the method: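 Steroidogenesis in H295R cells following OECD 456 with minor changes; 48 h exposure. Medium testosterone by HPLC-MS/MS, DMSO as baseline, with MTT viability run in parallel.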

[13] = read-out: Forkhead box O3 (FOXO3), FOXO3 (gene 2309); experiment: LTEA_HepaRG_FOXO3: Life Technologies and Expression Analysis (LTEA) Assay for Forkhead box O3 (FOXO3) using HepaRG (AID 2283459); conditions: mRNA level, 48 h; actives raise or lower the signal
Summary of the method: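 Differentiated human HepaRG cells in serum-free induction medium were exposed in duplicate for 48 h to eight half-log concentrations up to 100 uM in 0.5% DMSO. FOXO3 mRNA was quantified by qRT-PCR, normalized to ACTB, GAPDH and POLR2A, with bidirectional fitting versus DMSO.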

[14] = read-out: ABC Transporter (ABCB1), ABCB1 (gene 5243); experiment: LTEA_HepaRG_ABCB1: Life Technologies and Expression Analysis (LTEA) Assay for ABC Transporter (ABCB1) using HepaRG (AID 2283460); conditions: mRNA level, 48 h; actives raise or lower the signal
Summary of the method: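 Differentiated human HepaRG cells, plated 48 h then switched to serum-free induction medium, were exposed in duplicate to eight half-log concentrations up to 100 uM in 0.5% DMSO for 48 h. ABCB1 mRNA was measured by TaqMan qRT-PCR, normalized to ACTB/GAPDH/POLR2A.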

[15] = read-out: growth arrest and DNA damage 45 (GADD45B), GADD45B (gene 4616); experiment: LTEA_HepaRG_GADD45B: Life Technologies and Expression Analysis (LTEA) Assay for growth arrest and DNA damage 45 (GADD45B) using HepaRG (AID 2283461); conditions: mRNA level, 48 h; actives raise or lower the signal
Summary of the method: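 Human HepaRG monolayers receive chemicals for 48 h at eight half-log concentrations, highest 100 uM, in 0.5% DMSO. Expression is measured by TaqMan qRT-PCR and normalized to ACTB, GAPDH and POLR2A.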

[16] = read-out: ABC Transporter (ABCC3), ABCC3 (gene 8714); experiment: LTEA_HepaRG_ABCC3: Life Technologies and Expression Analysis (LTEA) Assay for ABC Transporter (ABCC3) using HepaRG (AID 2283462); conditions: mRNA level, 48 h; actives raise or lower the signal
Summary of the method: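 Transcriptional change of ABCC3 in HepaRG after 48 h treatment, determined by qRT-PCR normalized to endogenous controls. Concentrations spanned eight half-log steps to 100 uM in 0.5% DMSO.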

[17] = read-out: ABC Transporter (ABCB11), ABCB11 (gene 8647); experiment: LTEA_HepaRG_ABCB11: Life Technologies and Expression Analysis (LTEA) Assay for ABC Transporter (ABCB11) using HepaRG (AID 2283463); conditions: mRNA level, 48 h; actives raise or lower the signal
Summary of the method: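 Differentiated human HepaRG cells were exposed for 48 h in serum-free induction medium to eight half-log concentrations up to 100 uM in 0.5% DMSO. ABCB11 mRNA was quantified by qRT-PCR, normalized to ACTB, GAPDH and POLR2A, and fitted bidirectionally versus DMSO.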

[18] = read-out: ABC Transporter (ABCC2), ABCC2 (gene 1244); experiment: LTEA_HepaRG_ABCC2: Life Technologies and Expression Analysis (LTEA) Assay for ABC Transporter (ABCC2) using HepaRG (AID 2283464); conditions: mRNA level, 48 h; actives raise or lower the signal
Summary of the method: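 After plating and 48 h culture, HepaRG medium is replaced with serum-free induction medium and chemicals are added (8 concentrations, max 100 uM, 0.5% DMSO) for 48 h. Total RNA then undergoes qRT-PCR for ABCC2 with housekeeping normalization.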

[19] = read-out: growth arrest and DNA damage 45 (GADD45A), GADD45A (gene 1647); experiment: LTEA_HepaRG_GADD45A: Life Technologies and Expression Analysis (LTEA) Assay for growth arrest and DNA damage 45 (GADD45A) using HepaRG (AID 2283458); conditions: mRNA level, 48 h; actives raise or lower the signal
Summary of the method: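 Differentiated HepaRG cells were exposed in duplicate for 48 h in serum-free induction medium to 8-point half-log concentrations up to 100 uM in 0.5% DMSO. GADD45A mRNA was measured by TaqMan qRT-PCR, normalized to ACTB, GAPDH and POLR2A, with bidirectional fitting versus DMSO.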

[20] = read-out: Fatty acid synthase (Homo sapiens) (UniProt P49327); experiment: LTEA_HepaRG_FASN: Life Technologies and Expression Analysis (LTEA) Assay for Fatty Acid Synthase (FASN) using HepaRG (AID 2283448); conditions: mRNA level, 48 h; actives raise or lower the signal
Summary of the method: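 Differentiated human HepaRG cells were exposed for 48 h in serum-free induction medium to eight half-log concentrations up to 100 uM in 0.5% DMSO, in duplicate. FASN mRNA was quantified by TaqMan qRT-PCR, normalized to ACTB/GAPDH/POLR2A, and fitted bidirectionally against DMSO.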

Chain of Fatty acid synthase (Homo sapiens) (P49327 whole entry, looked up): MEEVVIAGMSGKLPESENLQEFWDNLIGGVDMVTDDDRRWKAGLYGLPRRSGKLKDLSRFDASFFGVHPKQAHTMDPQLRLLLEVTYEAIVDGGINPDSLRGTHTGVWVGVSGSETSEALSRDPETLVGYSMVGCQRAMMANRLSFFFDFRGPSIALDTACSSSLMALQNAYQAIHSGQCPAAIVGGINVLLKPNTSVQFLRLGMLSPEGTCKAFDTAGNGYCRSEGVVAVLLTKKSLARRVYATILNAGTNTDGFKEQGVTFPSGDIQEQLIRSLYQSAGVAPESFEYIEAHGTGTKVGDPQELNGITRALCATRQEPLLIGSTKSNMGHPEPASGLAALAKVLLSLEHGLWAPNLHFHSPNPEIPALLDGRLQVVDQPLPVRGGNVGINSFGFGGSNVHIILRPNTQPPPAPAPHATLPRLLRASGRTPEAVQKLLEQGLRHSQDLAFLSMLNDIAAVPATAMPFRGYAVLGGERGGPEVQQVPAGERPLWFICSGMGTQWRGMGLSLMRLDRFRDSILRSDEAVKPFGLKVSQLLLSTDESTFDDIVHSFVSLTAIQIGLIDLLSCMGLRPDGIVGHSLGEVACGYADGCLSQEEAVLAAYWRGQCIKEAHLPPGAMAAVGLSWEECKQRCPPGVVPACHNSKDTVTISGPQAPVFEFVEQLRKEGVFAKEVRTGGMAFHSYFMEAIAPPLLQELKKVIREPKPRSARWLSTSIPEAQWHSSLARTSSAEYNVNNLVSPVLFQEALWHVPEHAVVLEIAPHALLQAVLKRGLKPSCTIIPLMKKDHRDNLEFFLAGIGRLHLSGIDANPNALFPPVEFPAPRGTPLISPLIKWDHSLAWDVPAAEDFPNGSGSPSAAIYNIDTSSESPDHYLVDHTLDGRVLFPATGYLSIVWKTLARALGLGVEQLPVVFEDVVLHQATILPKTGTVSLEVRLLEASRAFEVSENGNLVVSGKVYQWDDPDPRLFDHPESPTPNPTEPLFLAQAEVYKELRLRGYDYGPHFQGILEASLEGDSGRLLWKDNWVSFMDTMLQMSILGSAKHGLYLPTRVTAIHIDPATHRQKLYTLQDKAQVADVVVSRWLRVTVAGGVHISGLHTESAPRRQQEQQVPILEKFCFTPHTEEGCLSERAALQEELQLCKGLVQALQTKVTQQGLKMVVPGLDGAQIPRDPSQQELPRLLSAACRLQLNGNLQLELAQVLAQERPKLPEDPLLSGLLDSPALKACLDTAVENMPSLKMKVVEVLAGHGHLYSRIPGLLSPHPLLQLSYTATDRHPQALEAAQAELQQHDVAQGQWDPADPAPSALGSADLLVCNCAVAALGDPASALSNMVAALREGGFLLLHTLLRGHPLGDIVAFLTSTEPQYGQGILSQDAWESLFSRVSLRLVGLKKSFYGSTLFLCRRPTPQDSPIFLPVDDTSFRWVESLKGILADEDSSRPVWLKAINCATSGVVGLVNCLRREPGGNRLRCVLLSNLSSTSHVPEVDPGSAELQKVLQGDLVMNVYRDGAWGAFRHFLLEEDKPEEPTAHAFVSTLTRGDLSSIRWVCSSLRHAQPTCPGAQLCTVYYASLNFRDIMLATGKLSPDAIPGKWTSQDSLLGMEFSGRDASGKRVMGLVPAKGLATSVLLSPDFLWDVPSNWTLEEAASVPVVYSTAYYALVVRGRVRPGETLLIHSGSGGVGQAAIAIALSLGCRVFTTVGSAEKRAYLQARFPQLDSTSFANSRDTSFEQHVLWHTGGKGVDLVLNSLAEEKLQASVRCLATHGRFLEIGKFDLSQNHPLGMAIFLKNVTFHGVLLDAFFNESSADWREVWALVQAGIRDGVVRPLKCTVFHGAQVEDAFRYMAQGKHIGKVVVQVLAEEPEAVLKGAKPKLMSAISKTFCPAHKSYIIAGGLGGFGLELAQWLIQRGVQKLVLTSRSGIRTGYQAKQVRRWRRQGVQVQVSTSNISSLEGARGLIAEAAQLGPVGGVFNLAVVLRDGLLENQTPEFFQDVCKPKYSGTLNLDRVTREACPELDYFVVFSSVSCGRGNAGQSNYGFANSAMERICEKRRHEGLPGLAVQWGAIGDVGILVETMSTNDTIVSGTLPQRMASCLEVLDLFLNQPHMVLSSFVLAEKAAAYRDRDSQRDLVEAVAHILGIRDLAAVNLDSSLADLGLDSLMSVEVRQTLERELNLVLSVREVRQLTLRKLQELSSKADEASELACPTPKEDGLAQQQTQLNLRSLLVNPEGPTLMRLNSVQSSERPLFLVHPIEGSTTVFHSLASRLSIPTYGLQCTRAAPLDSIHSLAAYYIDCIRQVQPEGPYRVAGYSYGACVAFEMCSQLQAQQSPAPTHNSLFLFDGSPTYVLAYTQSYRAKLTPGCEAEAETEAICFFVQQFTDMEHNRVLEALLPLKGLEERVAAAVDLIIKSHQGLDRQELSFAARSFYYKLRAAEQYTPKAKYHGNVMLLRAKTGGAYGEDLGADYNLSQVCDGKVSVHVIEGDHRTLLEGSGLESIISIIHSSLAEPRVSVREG

CC(C)(c1ccc(O)cc1)c1ccc(O)cc1
outcome [1]: inactive
outcome [2]: inactive
outcome [3]: inactive
outcome [4]: inactive
outcome [5]: inactive
outcome [6]: inactive
outcome [7]: inactive
outcome [8]: inactive
AC50 [9]: 11.7 µM (active)
outcome [9]: inactive
outcome [10]: inactive
outcome [11]: inactive
AC50 [12]: 3.57 µM (active)
outcome [12]: inactive
outcome [13]: inactive
AC50 [14]: 50 µM (active)
outcome [14]: inactive
outcome [15]: inactive
outcome [16]: inactive
outcome [17]: inactive
outcome [18]: inactive

CSC(=O)c1cccc2nnsc12
outcome [2]: inactive
outcome [3]: inactive
outcome [4]: inactive
outcome [5]: inactive
outcome [6]: inactive
outcome [8]: inactive
AC50 [9]: 50 µM (active)
outcome [10]: inactive
outcome [11]: inactive
outcome [12]: inactive
outcome [13]: inactive
outcome [14]: inactive
outcome [15]: inactive
outcome [16]: inactive
outcome [17]: inactive
outcome [18]: inactive

CCN(Cc1c(F)cccc1Cl)c1c([N+](=O)[O-])cc(C(F)(F)F)cc1[N+](=O)[O-]
AC50 [1]: 13.7 µM (active)
outcome [2]: inactive
outcome [3]: inactive
outcome [4]: inactive
outcome [5]: inactive
outcome [6]: inactive
AC50 [8]: 50 µM (active)
AC50 [9]: 14.8 µM (active)
outcome [10]: inactive
outcome [19]: inactive
outcome [13]: inactive
outcome [14]: inactive
AC50 [15]: 50 µM (active)
outcome [16]: inactive
outcome [17]: inactive
AC50 [18]: 50 µM (active)

S=C([S-])NCCNC(=S)[S-].[Mn+2]
outcome [2]: inactive
AC50 [3]: 5.41 µM (active)
AC50 [20]: 2.55 µM (active)
outcome [4]: inactive
outcome [5]: inactive
AC50 [6]: 0.485 µM (active)
AC50 [8]: 5.71 µM (active)
AC50 [9]: 8.74 µM (active)
AC50 [10]: 3.43 µM (active)
AC50 [13]: 3.51 µM (active)
AC50 [14]: 3.47 µM (active)
AC50 [15]: 5.56 µM (active)
AC50 [16]: 2.06 µM (active)
AC50 [17]: 1.85 µM (active)
AC50 [18]: 2.87 µM (active)

CCNc1nc(N)nc(Cl)n1
outcome [2]: inactive
outcome [3]: inactive
outcome [20]: inactive
outcome [4]: inactive
outcome [5]: inactive
outcome [6]: inactive
outcome [8]: inactive
outcome [9]: inactive
outcome [10]: inactive
outcome [13]: inactive
outcome [14]: inactive
outcome [15]: inactive
outcome [16]: inactive
outcome [17]: inactive
outcome [18]: inactive

CC(=O)[C@H]1CC[C@H]2[C@@H]3CCC4=CC(=O)CC[C@]4(C)[C@H]3CC[C@]12C
outcome [1]: inactive
AC50 [2]: 5 µM (active)
AC50 [3]: 60.6 µM (active)
AC50 [20]: 82.1 µM (active)
outcome [4]: inactive
AC50 [5]: 16.8 µM (active)
outcome [6]: inactive
AC50 [8]: 34.1 µM (active)
AC50 [9]: 34.6 µM (active)
AC50 [10]: 77.8 µM (active)
outcome [13]: inactive
AC50 [14]: 79.3 µM (active)
AC50 [15]: 30 µM (active)
AC50 [16]: 28.2 µM (active)
AC50 [17]: 58.5 µM (active)
AC50 [18]: 78.9 µM (active)
